This note sets out measurements from PubChem BioAssay AID734 (The Scripps Research Institute Molecular Screening Center, 2007).

In all, about 5,100 compounds went through this assay and fewer than 10 were called active. A selection follows. A number with no mark means an inactive call.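 The calls were made as follows: active = inhibition above the mean inhibition over all tested compounds plus 3 SD (cut at about 75% in these data); inactive = the rest.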

The test has as its target Collagenase 3 (Homo sapiens) (UniProt P45452). Briefly: MMP13 inhibitors among fluorescent compounds, confirmation, biochemical, possible fluorescent artifacts, delta fluorescence (AID 734).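 Also: 0% = DMSO only wells and 100% = 8 µM reference MMP13 inhibitor.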 Particulars: MMP13 fTHP FRET cleavage, delta fluorescence 4 h; stronger effect = higher value;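 each compound tested at 4 µM nominal in triplicate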.
Take `COc1cccc2sc(Nc3nnc(-c4ccccc4Cl)o3)nc12`: the inhibition (as a rule, the change of the read-out against control, counted positive when it falls) was 3.62%.

Take `COc1cc(OC)cc(C(=O)NCC(=O)N2CCC(C)CC2)c1`: the inhibition is 7.88%.

Regarding `CCn1c(=O)c2cc(C(=O)N3CCOCC3)sc2c2ccccc21`, the inhibition was -2.27%.

On to `CN1C(=O)Cc2cc(S(=O)(=O)N3CCOCC3)ccc21`, for which the inhibition was 2.06%.

For the molecule `CCOC(=O)CSc1nc(-c2ccc3c(c2)OCO3)ccc1C#N`, the inhibition is 86.3% (active).

As to `CC(C)(C)c1cc(=O)n2c(C#N)c(C#N)nc2[nH]1`, the inhibition was 4.14%.

Turning to `CC(C)CCNC(=O)C(c1ccco1)N(Cc1ccccc1)C(=O)c1snc(C(N)=O)c1N` (configuration not stated), the inhibition is 2.54%.

In the case of `CCCC(=O)N1CCN(c2nc(CC(C)C)c3c(c2C#N)CCC3)CC1`, the inhibition is 0.13%.

Turning to `O=C(c1cccs1)c1ccc(-c2cccs2)s1`, the inhibition is 3.04%.

`COc1cc(OC)cc(-c2cc3nc(C)c(CCC(=O)NC(C)CCc4ccco4)c(C)n3n2)c1` (configuration not stated): the inhibition was -0.26%.

With `OCc1ccccc1OCCOc1ccc(Cl)c2cccnc12`, the inhibition is 6.18%.

As for `N#Cc1nc(-c2ccc(F)cc2)oc1NCc1cccc2c1OCO2`, the inhibition was -9.16%.

With `COc1ccc(-c2cc(C(F)(F)F)nc(SCC(=O)Nc3cc(C)on3)n2)cc1OC`, the inhibition was 11.1%.

Turning to `Cc1ccc(NC(=O)CC2Nc3ccccc3NC2=O)cc1Cl` (configuration not stated), the inhibition is 5.69%.

With `CN(C)c1ccc(-c2nn3c(C4CCCCC4)nnc3s2)cc1`, the inhibition is 4.05%.

As to `N#Cc1nc(-c2cccs2)oc1N1CCN(c2ccccc2)CC1`, the inhibition is 8.02%.

Regarding `N=C1C(c2nc3ccccc3c(=O)[nH]2)=C(O)CN1CCc1ccccc1`, the inhibition was -5.72%.

`O=S(=O)(c1cccc(-c2cn3cc(Cl)ccc3n2)c1)N1CCOCC1`: the inhibition was 4.43%.

`O=C(Nc1ccon1)c1cnc2sccn2c1=O`: the inhibition is 3.24%.

For the molecule `O=C(CSc1ccc2nnc(-c3cccc(F)c3)n2n1)NCC1CCCO1` (configuration not stated), the inhibition is 0.9%.

In the case of `CCOC(=O)c1oc2cccc(OCC(O)CNC(C)C)c2c1C` (configuration not stated), the inhibition is -6.29%.

Consider `Nc1c(C(=O)NCCN2CCOCC2)c2nc3ccccc3nc2n1-c1ccc2c(c1)OCO2`, for which the inhibition was 4.11%.

In the case of `Cc1oc2c(CN3CCCC3)c(O)ccc2c(=O)c1-c1ccc(Br)cc1`, the inhibition is 11.1%.

As for `CCC(=O)N/C(N)=N/c1nc(C)c2cc(OC)ccc2n1`, the inhibition was 1.9%.

Turning to `COc1ccc(C(=O)/C=C/Nc2cccc(C)n2)cc1OC`, the inhibition is 5.27%.

Turning to `CCCOc1ccccc1-c1nc2c([nH]1)c(=O)[nH]c(=O)n2C`, the inhibition is -0.35%.

`COc1ccc(-c2noc(CCC(=O)NCc3cccnc3)n2)cc1`: the inhibition was -0.6%.

On to `CC(=O)Nc1nonc1-c1nc2ccccc2n1Cc1nnc(C)o1`, for which the inhibition was 4.74%.

As to `CCS(=O)(=O)Nc1cc(-c2nc3cccnc3s2)ccc1C`, the inhibition is -0.51%.

Take `O=C(c1ccc(Br)o1)N1CCN(Cc2ccc3c(c2)OCO3)CC1`: the inhibition was 3.6%.

Regarding `O=C(CCSc1nnc2ccccn12)Nc1ccc(F)cc1`, the inhibition was 3%.

On to `c1nc2sc3c(c2c2nnnn12)CCCC3`, for which the inhibition is 2.51%.

Turning to `Cc1nn(-c2ccccc2)c2sc(C(=O)OC3CCOC3=O)cc12` (configuration not stated), the inhibition was -15.6%.

Take `CCOC(=O)CSc1nc(-c2ccncc2)ccc1C#N`: the inhibition is 6%.

Turning to `CCN1CCc2c(sc3c2c(NCc2ccco2)nc2nnnn23)C1`, the inhibition was 10.9%.

For `O=C(Cc1ccccc1)Nc1ccc2oc(-c3cccnc3)nc2c1`, the inhibition is -8.29%.

For the molecule `CC(=O)Nc1nc2n(n1)C(c1ccccc1)C=C(c1ccccc1)N2` (configuration not stated), the inhibition is 0.41%.

With `CN1CCN(CCCNC(=O)Nc2cccc3ccccc23)CC1`, the inhibition is 4.59%.

Consider `COc1ccc(-c2ccc(-c3noc(-c4ccccc4C)n3)c(OC)n2)cc1`, for which the inhibition is 79.6% (active).

As for `O=c1[nH]c(=O)n(Cc2ccccc2)c2nc(-c3ccco3)cc(C(F)(F)F)c12`, the inhibition was -103%.

For the molecule `O=C(NCc1cccnc1)c1nnc(Cc2ccc(F)cc2)o1`, the inhibition was 2.89%.

For the molecule `O=C(C1CCCN(S(=O)(=O)c2cnc[nH]2)C1)N1CCN(Cc2ccccc2)CC1` (configuration not stated), the inhibition is 6.19%.

As to `c1ccc2sc(Cc3nnc4n3CCCCC4)nc2c1`, the inhibition was 4.74%.

As to `COCCOC(=O)c1cc(C(=O)c2cc(F)ccc2O)coc1=N`, the inhibition was 6.65%.

Turning to `N#Cc1nc(-c2cccs2)oc1N1CCOCC1`, the inhibition is -82.1%.

As to `Cc1cc(NC(=O)CSc2ccc3nnc(-c4cccnc4)n3n2)no1`, the inhibition is 0.22%.

In the case of `COc1ccccc1C(=O)Nc1ccc(S(=O)(=O)N2CCOCC2)cc1`, the inhibition was -0.87%.

Take `CCOC(=O)N1CCC(NC(=O)c2cc3c(-c4cccc(OC)c4)nn(C)c3s2)CC1`: the inhibition was 1.92%.

Take `CN(C)c1ccc(C(=O)N2CC(=O)N(CCc3ccccc3)C(=O)C2)cc1`: the inhibition was 0.16%.

Take `Cc1cc(C)c2c(N)c(C(=O)Nc3nccs3)sc2n1`: the inhibition was -7.23%.

Consider `CCOC(=O)c1oc2cccc(OC(C)=O)c2c1C`, for which the inhibition is 8.37%.

In the case of `COc1ccccc1Nc1nc(-c2cccs2)cs1`, the inhibition is 4.53%.

As to `COc1cc2c(cc1OC)-c1cc(N3CCCCCC3)nc(=O)n1CC2`, the inhibition was 6.6%.

Regarding `CCOc1ccc(C2C(C(=O)OC)=CN(CCOC)C=C2C(=O)OC)cc1`, the inhibition was -14.5%.

With `CC(=O)Nc1ccc(Nc2ncnc3c2cnn3-c2cccc(C)c2)cc1`, the inhibition is 8.03%.

With `CC(C)OCCCn1c(-c2ccco2)nc2nc3ccccc3nc21`, the inhibition was -87.8%.

For `COC(=O)c1c(-n2cnnn2)sc(C)c1C`, the inhibition was 2.3%.

Take `Cc1onc(-c2ccccc2)c1C(=O)Nc1ccc2c(C)cc(=O)oc2c1`: the inhibition was 2.15%.

For the molecule `CCOCCCn1c(C)nc2c(c1=O)c1nc3ccccc3nc1n2CCC1=CCCCC1`, the inhibition is -2.22%.

For `COC(=O)c1[nH]c2cccc(OC)c2c1NC(=O)CN1CCC(C(N)=O)(N2CCCCC2)CC1`, the inhibition was 5.66%.

For the molecule `COc1ccc2oc(-c3ccccc3)c(C(=O)N3CCOCC3)c2c1`, the inhibition is 3.94%.

Consider `CCOc1ccc(-c2cc(C(=O)NCCCN3CCN(CC)CC3)c3ccccc3n2)cc1`, for which the inhibition was -9.76%.

Take `CCOC(=O)N1CCC(N2C(=O)c3ccccc3C2Nc2ccc3c(C)cc(=O)oc3c2)CC1` (configuration not stated): the inhibition was -77%.

With `COc1nc(-c2ccc(C)cc2)ccc1-c1noc(-c2ccco2)n1`, the inhibition is -3.29%.

Take `c1ccc(-n2nnnc2SCc2cn3cccnc3n2)cc1`: the inhibition was 9.28%.

As for `CCCC(c1nnnn1C1CCCC1)N1CCN(C(=O)c2ccco2)CC1` (configuration not stated), the inhibition was 6.95%.

Consider `CC1CCCC(C)N1C(=O)CSc1nnc(-c2c[nH]c3ccccc23)o1` (configuration not stated), for which the inhibition was 5.55%.

Take `O=C(CCCOc1ccccc1)Nc1nccs1`: the inhibition was 3.79%.

With `COc1cc(OC)cc(-c2nnc(Nc3nc4c(F)cccc4s3)o2)c1`, the inhibition is 95.7% (active).

Take `CCOC(=O)Cc1c(C)nc2c(-c3ccc(Cl)cc3)c[nH]n2c1=O`: the inhibition was 17.8%.

Turning to `COC(=O)c1cc2c(C)nn(-c3ccccc3)c2s1`, the inhibition is 5.12%.

With `COc1cc2ccccc2cc1C(=O)OCC(=O)N1CCOCC1`, the inhibition was 6.42%.

As for `CC(C)c1nc(N2CCOCC2)c(C#N)c2c1CCC2`, the inhibition is -3.95%.

Turning to `C=C(Cl)COc1ccc2c(CC)cc(=O)oc2c1`, the inhibition is 6.13%.

For the molecule `CC1CCCN(C/C(O)=C(\C#N)c2nc3ccccc3[nH]2)C1` (configuration not stated), the inhibition was 4.57%.

In the case of `Cc1oc2c(CN3CCOCC3)c(O)ccc2c(=O)c1-c1ccc(Br)cc1`, the inhibition was 6.41%.

On to `CC(=O)c1ccc(N2CCN(C(=O)c3cc(-c4ccc5c(c4)OCO5)nc4ccccc34)CC2)cc1`, for which the inhibition was 4.89%.

As to `COC(=O)c1[nH]c2ccc(Cl)cc2c1NC(=O)CCN1CCN(C2CCCCC2)CC1`, the inhibition was 6.19%.

Turning to `CCCCOC(=O)Cc1c(O)c2ccccc2[nH]c1=O`, the inhibition is 0.98%.

With `COc1cccc(Cn2c(=S)[nH]c3ccc(N4CCOCC4)cc3c2=O)c1`, the inhibition was 3.27%.

For `Fc1cccc2sc(Nc3nnc(-c4ccco4)o3)nc12`, the inhibition is 0.58%.

With `O=S(=O)(Nc1ccc(-c2nc3cccnc3s2)cc1)c1cccs1`, the inhibition was 198% (active).

As for `Cc1ccc(S(=O)(=O)Nc2ccccc2C(N)=O)cc1`, the inhibition was 7.43%.

Take `COC(=O)c1[nH]c2ccc(C)cc2c1NC(=O)CN1CCN(Cc2ccccc2)CC1`: the inhibition was 5.26%.

As for `COc1cccc(NC(=O)CSc2nnc(Cc3cccn3C)n2-c2ccc(F)cc2)c1`, the inhibition is 1.13%.

On to `O=c1cc(CN2CCN(c3ccccc3)CC2)c2cc(O)c(-c3ccccc3)cc2o1`, for which the inhibition is 8.57%.

For the molecule `Cc1cccc(-n2c(=O)[nH]c3c(C(N)=O)nc(-c4ccccc4Cl)nc32)c1`, the inhibition was 6.92%.

As for `CCCCNC(=O)CC1Nc2ccccc2NC1=O` (configuration not stated), the inhibition was 4.58%.

Turning to `CC(C)CCSc1nc2c(c(=O)[nH]c(=O)n2C)n1CCc1ccccc1`, the inhibition was 5.17%.

Regarding `CCOC(=O)c1[nH]c2ccc(OCC)cc2c1NC(=O)CN1CCN(c2ccccn2)CC1`, the inhibition was -14.1%.

For `Cc1ccc(-n2c(Cc3cccn3C)nnc2SCC(=O)Nc2ccc3c(c2)OCO3)cc1`, the inhibition was 3.78%.

`Nc1nc2n(n1)C(c1ccco1)CC(c1ccc(F)cc1)N2` (configuration not stated): the inhibition was 1.34%.

As to `COCCNC(=O)c1cc2c(-c3ccccc3F)nn(C)c2s1`, the inhibition is -5.47%.

On to `COc1ccc(O)c(C(=O)c2cc(C#N)c(=O)n(-c3c(C)n(C)n(-c4ccccc4)c3=O)c2)c1`, for which the inhibition is 6.02%.

Turning to `Cc1nc2c(C(=O)O)cnn2c(C)c1Cc1ccccc1F`, the inhibition was 5.94%.

Regarding `O=C1NC(c2ccco2)Nc2ccccc21` (configuration not stated), the inhibition was -3.14%.

As for `Cc1cc(-c2ccccc2)nn1-c1nc2c(c(=O)[nH]c(=O)n2C)n1C`, the inhibition was 6.56%.

`CCOC(=O)CN=C1CC(C)(C)CC2=C1Sc1ncnc(N(C)C)c1N2`: the inhibition was 8.62%.

`Cc1cc(N2CCC(C)CC2)nc2ccc(N3C(=O)CCC3=O)cc12`: the inhibition is 4.49%.

For the molecule `CC1=C(C(=O)N2CCOCC2)C(c2ccccc2F)C2=C(CC(C)(C)CC2=O)N1` (configuration not stated), the inhibition is -1.62%.

On to `CCCSc1n[nH]c(NC(C)=O)n1`, for which the inhibition was 3.35%.

As to `Cc1ccc2nc(-c3ccc(SCC(=O)O)nc3)[nH]c2c1`, the inhibition was -13.3%.

Regarding `CS(=O)(=O)N1CCc2cc(C(=O)N3CCOCC3)ccc21`, the inhibition is 5.36%.

For the molecule `COc1cccc2sc(Nc3nnc(-c4cccs4)o3)nc12`, the inhibition is -71.9%.

`O=C(CC1Nc2ccccc2NC1=O)NC1CCCCC1` (configuration not stated): the inhibition was 4.1%.

With `N#CCSc1nc2[nH]ncc2c(=O)n1-c1ccccc1Br`, the inhibition was 5.49%.

Regarding `COc1ccccc1-c1nnc(Nc2nc3c(OC)cccc3s2)o1`, the inhibition was 2.8%.

As to `CCCn1c(=N)c(C(=O)NCC2CCCO2)cc2c(=O)n3cccc(C)c3nc21` (configuration not stated), the inhibition was 0.11%.

As for `N#Cc1nc(-c2ccccc2F)oc1NCc1ccccc1`, the inhibition is -7.81%.

As for `CCOC(=O)c1cnc2cc(Cl)c(OC)cc2c1NCC1CCCO1` (configuration not stated), the inhibition is 3.77%.

For the molecule `O=C(Nc1ccc(-c2nc3cccnc3s2)cc1)c1ccco1`, the inhibition is 4.83%.

On to `NC(=O)C1CCCN(S(=O)(=O)c2ccc(Br)cc2)C1` (configuration not stated), for which the inhibition is 4.17%.
